Several values for one entry are separate records, joined by “and”; a condition that tells them apart may be missing. Equal values may be shown once. The campaign covered roughly 5,500 compounds. About 2,000 (36%) were called active. Another 18% or so got no clear call; they are omitted. Cut-off read from the data, not from the text of the source: active = normalized growth mostly below about 0.91 (no sharp cut-off); inconclusive = no clear call, values can overlap the other calls; inactive = mostly above about 0.92. The list shows a part of the results.
Test: chemical genetic growth profiling, strain panel (AID 1159580);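 note: tested at 20 µM; growth read once vehicle control cultures reached saturation at 30 °C; 1 = growth at the plate median or of vehicle wells; lower values mean less growth of the strain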
Details: S. cerevisiae deletion strains, growth OD

Measured: normalized growth

COc1ccc([C@H]2Oc3cc(OC)cc(OC)c3C[C@H]2O)cc1
inactive: locus YAL013W, strain DEP1, stronger effect = lower value 1.01 | locus YAL021C, strain ccr4, stronger effect = lower value 1 | locus YAL026C, strain drs2, stronger effect = lower value 0.995 | locus YAL030W, strain snc1, stronger effect = lower value 0.993 | locus YBL061C, strain skt5, stronger effect = lower value 0.997 | locus YBR009C, strain hhf1, stronger effect = lower value 1.01 | locus YBR021W, strain FUR4, stronger effect = lower value 1.06 | locus YBR023C, strain chs3, stronger effect = lower value 1 | locus YBR171W, strain sec66, stronger effect = lower value 0.98 | locus YBR229C, strain ROT2, stronger effect = lower value 1 | locus YBR231C, strain swc5, stronger effect = lower value 1.01 | locus YBR279W, strain paf1, stronger effect = lower value 0.994 | locus YCL011C, strain gbp2, stronger effect = lower value 0.997 | locus YCL016C, strain dcc1, stronger effect = lower value 1 | locus YCL029C, strain bik1, stronger effect = lower value 1.01 | locus YCL061C, strain MRC1, stronger effect = lower value 0.987 | locus YCL069W, strain vba3, stronger effect = lower value 0.996 | locus YCR088W, strain abp1, stronger effect = lower value 0.999 | locus YDL005C, strain med2, stronger effect = lower value 0.996 | locus YDL035C, strain GPR1, stronger effect = lower value 1.05 | locus YDL040C, strain nat1, stronger effect = lower value 1 | locus YDL074C, strain BRE1, stronger effect = lower value 1.12 | locus YDL101C, strain DUN1, stronger effect = lower value 1.01 | locus YDL185W, strain tfp1, stronger effect = lower value 1.01 | locus YDL192W, strain arf1, stronger effect = lower value 1 | locus YDR001C, strain nth1, stronger effect = lower value 0.998 | locus YDR069C, strain doa4, stronger effect = lower value 1.01 | locus YDR101C, strain arx1, stronger effect = lower value 0.983 | locus YDR137W, strain rgp1, stronger effect = lower value 0.867 | locus YDR159W, strain sac3, stronger effect = lower value 0.998 | locus YDR162C, strain NBP2, stronger effect = lower value 1.03 | locus YDR195W, strain ref2 1.05 | locus YDR297W, strain sur2, stronger effect = lower value 1 | locus YDR318W, strain mcm21, stronger effect = lower value 1 | locus YDR334W, strain swr1, stronger effect = lower value 1.01 | locus YDR335W, strain msn5, stronger effect = lower value 1 | locus YDR388W, stronger effect = lower value 1.01 | locus YDR392W, strain spt3, stronger effect = lower value 0.948 | locus YDR502C, strain sam2, stronger effect = lower value 1.01 | locus YEL003W, strain gim4, stronger effect = lower value 0.996 | locus YEL037C, strain rad23, stronger effect = lower value 0.989 | locus YEL061C, strain CIN8 (second series), stronger effect = lower value 1 | locus YEL061C, strain CIN8, stronger effect = lower value 1.02 | locus YER015W, strain faa2, stronger effect = lower value 1 | locus YER016W, strain bim1, stronger effect = lower value 0.994 | locus YER110C, stronger effect = lower value 0.987 | locus YER111C, strain swi4, stronger effect = lower value 0.998 | locus YER155C, strain BEM2 (second series), stronger effect = lower value 1.01 | locus YER155C, strain BEM2, stronger effect = lower value 1 | locus YER167W, strain BCK2, stronger effect = lower value 1 | locus YFR010W, strain ubp6, stronger effect = lower value 1.01 | locus YGL078C, strain dbp3, stronger effect = lower value 1.02 | locus YGL086W, strain mad1, stronger effect = lower value 0.999 | locus YGL167C, strain pmr1, stronger effect = lower value 0.989 | locus YGL173C, strain kem1, stronger effect = lower value 1 | locus YGL227W, strain vid30, stronger effect = lower value 1 | locus YGL240W, strain doc1, stronger effect = lower value 1.01 | locus YGL248W, strain PDE1, stronger effect = lower value 1.05 | locus YGL253W, strain hxk2, stronger effect = lower value 0.996 | locus YGR135W, strain pre9, stronger effect = lower value 1.07 | locus YGR252W, strain gcn5, stronger effect = lower value 1.08 | locus YHR013C, strain ard1, stronger effect = lower value 1.05 | locus YHR027C, strain rpn1, stronger effect = lower value 0.992 | locus YHR030C, strain SLT2, stronger effect = lower value 0.985 | locus YHR079C, strain IRE1 (second series), stronger effect = lower value 1.02 | locus YHR079C, strain IRE1, stronger effect = lower value 0.994 | locus YHR094C, strain hxt1, stronger effect = lower value 1.01 | locus YHR129C, strain ARP1, stronger effect = lower value 1.02 | locus YHR142W, strain chs7, stronger effect = lower value 0.981 | locus YHR200W, strain rpn10, stronger effect = lower value 1.03 | locus YIL066C, strain RNR3, stronger effect = lower value 1.02 | locus YIL073C, strain SPO22, stronger effect = lower value 1.07 | locus YIL125W, strain kgd1, stronger effect = lower value 1 | locus YIR030C, strain dcg1, stronger effect = lower value 0.99 | locus YJL092W, strain hpr5, stronger effect = lower value 0.997 | locus YJL095W, strain BCK1 (second series), stronger effect = lower value 1 | locus YJL095W, strain BCK1, stronger effect = lower value 1.04 and 1 | locus YJL115W, strain asf1, stronger effect = lower value 1.01 | locus YJL129C, strain trk1, stronger effect = lower value 1.04 | locus YJL134W, strain LCB3, stronger effect = lower value 1 | locus YJL154C, strain vps35, stronger effect = lower value 0.989 | locus YJL164C, strain tpk1, stronger effect = lower value 1.01 | locus YJL166W, strain qcr8, stronger effect = lower value 0.994 | locus YJL168C, strain set2, stronger effect = lower value 1 | locus YJL187C, strain SWE1 (second series), stronger effect = lower value 1.03 | locus YJL187C, strain SWE1, stronger effect = lower value 1 | locus YJR043C, strain POL32, stronger effect = lower value 1.08 | locus YJR066W, strain TOR1, stronger effect = lower value 0.938 | locus YKL009W, strain mrt4, stronger effect = lower value 1.03 | locus YKL068W, stronger effect = lower value 1 | locus YKL085W, strain MDH1 (second series), stronger effect = lower value 0.99 | locus YKL085W, strain MDH1, stronger effect = lower value 0.99 | locus YKL160W, strain elf1, stronger effect = lower value 0.994 | locus YKL190W, strain CNB1, stronger effect = lower value 1.02 | locus YKR001C, strain vps1, stronger effect = lower value 0.99 | locus YKR026C, strain gcn3, stronger effect = lower value 0.999 | locus YKR091W, strain srl3, stronger effect = lower value 1 | locus YLL001W, strain dnm1, stronger effect = lower value 0.988 | locus YLL026W, stronger effect = lower value 1 | locus YLL041C, strain sdh2, stronger effect = lower value 0.985 | locus YLR027C, strain aat2, stronger effect = lower value 0.997 | locus YLR039C, strain RIC1, stronger effect = lower value 1.1 | locus YLR058C, strain SHM2, stronger effect = lower value 1.01 | locus YLR102C, strain apc9, stronger effect = lower value 0.997 | locus YLR113W, strain HOG1, stronger effect = lower value 0.983 | locus YLR221C, strain rsa3, stronger effect = lower value 1 | locus YLR258W, strain gsy2, stronger effect = lower value 0.995 | locus YLR262C, strain YPT6 (second series), stronger effect = lower value 0.914 | locus YLR268W, strain sec22, stronger effect = lower value 1.01 | locus YLR320W, strain mms22, stronger effect = lower value 0.999 | locus YLR342W, strain FKS1 (second series), stronger effect = lower value 0.997 | locus YLR342W, strain FKS1, stronger effect = lower value 0.994 | locus YLR357W, strain rsc2, stronger effect = lower value 1.07 | locus YLR370C, strain arc18, stronger effect = lower value 0.99 | locus YLR371W, strain rom2, stronger effect = lower value 1.04 | locus YLR384C, strain iki3, stronger effect = lower value 0.994 | locus YLR418C, strain cdc73, stronger effect = lower value 1.06 | locus YML016C, strain PPZ1, stronger effect = lower value 0.998 | locus YML032C, strain rad52, stronger effect = lower value 1.01 | locus YML120C, strain ndi1, stronger effect = lower value 1.01 | locus YML124C, strain tub3, stronger effect = lower value 1 | locus YMR058W, strain fet3, stronger effect = lower value 0.997 | locus YMR078C, strain ctf18, stronger effect = lower value 1.01 | locus YMR125W, strain sto1, stronger effect = lower value 1.01 | locus YMR129W, stronger effect = lower value 1 | locus YMR205C, strain PFK2, stronger effect = lower value 1.02 | locus YMR223W, strain ubp8, stronger effect = lower value 1 | locus YMR231W, strain pep5, stronger effect = lower value 0.989 | locus YMR307W, strain GAS1, stronger effect = lower value 1.31 | locus YNL067W, strain RPL9B, stronger effect = lower value 1.02 | locus YNL071W, strain lat1, stronger effect = lower value 0.994 | locus YNL183C, strain NPR1, stronger effect = lower value 0.932 | locus YNL209W, strain ssb2, stronger effect = lower value 0.994 | locus YNL233W, strain BNI4, stronger effect = lower value 1.06 | locus YNL248C, strain rpa49, stronger effect = lower value 1.01 | locus YNL250W, strain rad50, stronger effect = lower value 1.05 | locus YNL271C, strain bni1, stronger effect = lower value 0.995 | locus YNL298W, strain CLA4, stronger effect = lower value 0.975 | locus YNL307C, strain MCK1, stronger effect = lower value 1.02 | locus YNL322C, strain KRE1 (second series), stronger effect = lower value 1 | locus YNL322C, strain KRE1, stronger effect = lower value 1.01 | locus YNR049C, strain mso1, stronger effect = lower value 1 | locus YNR052C, strain pop2, stronger effect = lower value 1.02 | locus YOL012C, strain htz1 1.39 | locus YOL147C, strain pex11, stronger effect = lower value 0.994 | locus YOR001W, strain rrp6, stronger effect = lower value 0.992 | locus YOR061W, strain CKA2, stronger effect = lower value 1 | locus YOR069W, strain VPS5, stronger effect = lower value 0.996 | locus YOR070C, strain gyp1, stronger effect = lower value 0.99 | locus YOR080W, strain dia2, stronger effect = lower value 1.01 | locus YOR083W, strain WHI5, stronger effect = lower value 0.993 | locus YOR106W, strain vam3, stronger effect = lower value 0.999 | locus YOR136W, strain idh2, stronger effect = lower value 1 | locus YOR144C, strain elg1, stronger effect = lower value 1 | locus YOR184W, strain ser1, stronger effect = lower value 0.94 | locus YOR231W, strain MKK1, stronger effect = lower value 1 | locus YOR265W, strain rbl2, stronger effect = lower value 0.999 | locus YOR270C, strain vph1, stronger effect = lower value 0.976 | locus YOR290C, strain snf2, stronger effect = lower value 1.01 | locus YOR316C, strain cot1, stronger effect = lower value 1.02 | locus YPL051W, strain arl3, stronger effect = lower value 0.984 | locus YPL055C, strain LGE1, stronger effect = lower value 1.09 | locus YPL078C, strain atp4, stronger effect = lower value 0.995 | locus YPL106C, strain sse1, stronger effect = lower value 1.07 | locus YPL240C, strain hsp82, stronger effect = lower value 0.986 | locus YPL256C, strain CLN2, stronger effect = lower value 0.972 | locus YPR119W, strain clb2, stronger effect = lower value 0.99 | locus YPR141C, strain kar3, stronger effect = lower value 0.998 | locus YPR163C, strain tif3, stronger effect = lower value 1.01 | locus YPR167C, strain met16, stronger effect = lower value 1.01 | strain wtn01, stronger effect = lower value 0.992

Source: PubChem BioAssay AID1159580 (chemical genetic matrix, 2015)
